Rows were chosen to be rich in hits. Some 7.2% of all compounds tested hit in one or more screens of this group.
Marburg entry inh: inhibitors of Marburg virus binding or cell entry | actives 1.8% (n = 300,000) | Marburg virus pseudotyped entry inhibition, cell reporter | AID 540276 | Potency, µM (highest dose often 37.8 µM), for inactives: at the highest dose activity change, negative = inhibition, most hits filed as inhibitors; calls by dose curve; tested in HEK293 cells
HCV inh: inhibitors of hepatitis C virus infection; Huh7.5.1 HCVcc-Cre infection, luciferase reporter, 44 h; Potency, µM (series often up to 41.8 µM), without a hit: at the top dose activity change, negative = inhibition, hits mostly inhibitors; actives 3.4% (n = 340,000); AID 651820
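Cells (1,000/well) were plated 4 h before compound, then infected with HCVcc-Cre virus (~0.5 moi). After 44 h further culture, infection was read as luciferase luminescence following a 15 min substrate incubation at room temperature.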
FMDV inh: blocks foot and mouth disease virus. FMDV antiviral cell-based qHTS. Potency, µM (doses to about 57.9 µM), inactives show top-dose activity change, negative = inhibition, actives largely listed as inhibitors. actives 1.2% (n = 410,000); calls by dose curve; tested in HEK293T cells; further: read-out not given here; nearly all actives have a fitted effect of over 45% in size
RE007 growth inh: less growth of the S. pombe RE007 Vpr strain. actives 0.21% (n = 360,000). S. pombe RE007 Vpr strain, BacTiter-Glo ATP luminescence, 24 h. Potency, µM (highest dose often 92.2 µM), for the others: top-dose activity change, negative = less growth, most hits filed as inhibitors; active means well fitted falling curve with a large enough effect; inconclusive means small, poorly fitted or top-dose-only effect; inactive means no such curve, though single readings can be large or run the other way; further: nearly all actives have a fitted effect of over 50% in size
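Fission yeast strain RE007, carrying one chromosomally integrated HIV-1 vpr copy, was seeded at OD 0.01 in PMG+AL medium with 23 nL pinned compound. After 24 h at 30 °C and 99% humidity, viability was read by BacTiter-Glo luminescence.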
LASV entry inh: inhibitors of Lassa virus binding or cell entry. Lassa virus pseudotype entry inhibition, cell reporter. Potency, µM (titrated, usually from 37.9 µM), for inactives: at the top dose activity change, negative = inhibition, usual class: inhibitors. actives 1.2% (n = 300,000); calls by dose curve; tested in HEK293 cells; further: nearly all actives have a fitted effect of over 50% in size
Sm TGR block: blocks Schistosoma mansoni thioredoxin glutathione reductase. Q962Y6. purified TGR, DTNB reduction, TNB absorbance 405 nm. Potency, µM (top dose mostly 114 µM), for inactives: at the top dose activity change, negative = inhibition, hits mostly inhibitors. actives 3% (n = 360,000); further: nearly all actives have a fitted effect of over 60% in size
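First, TGR (20 nM dispensed) and NADPH were mixed with compound. Second, a 15 min room-temperature incubation followed. Third, further NADPH and then DTNB were added to start the reaction. Finally, TNB absorbance was monitored kinetically.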
Active calls of the source: *; ? = inconclusive; · = no result shown; [ ] = remark or other dose. Unless noted, the call rests on the fitted dose curve; in most records, active means well fitted curve in the direction sought with a large enough effect; inconclusive means small, poorly fitted or top-dose-only effect, or another doubt; inactive means no such curve, though single readings can be large; an effect the other way counts as inactive or inconclusive. On the % scale 0 is the no-effect control and ±100 the full control effect; potency means the concentration at half of the fitted maximal effect.

SMILES | Marburg entry inh | HCV inh | FMDV inh | RE007 growth inh | LASV entry inh | Sm TGR block
Cc1ccc(-c2csc3nc(C)n(N)c(=O)c23)o1 | 15% | -30% | 69% | -11% | 29% | ?
CCOC(=O)N1CCN(C(=S)Nc2cccc(C)c2)CC1 | 2% | -10% | -14% | 1% | 3% | 2%
COCCCNC(=O)CCc1c(C)nc2nc(-c3cc(OC)cc(OC)c3)nn2c1C | 14%[46.1 µM] | · | -5% | · | 10%[46.1 µM] | -5%
Cc1ccc(CN2CCN(Cc3ccncc3)CC2CCO)o1 (stereo unspecified) | 3%[46.1 µM] | 21% | -20% | -19% | 20%[46.1 µM] | 20µM*
CC(C)CNC(=O)c1cccc(NC(=O)c2ccc(Cl)c([N+](=O)[O-])c2)c1 | ? | ? | 28µM* | -8% | ? | -17%
O=C(Nc1nc2cc3c(cc2s1)OCO3)C1CCCCC1 | · | ? | 0% | 1% | · | 1%
O=[N+]([O-])/C=C/c1cn(Cc2ccc(F)cc2)c2ccccc12 | 7.3µM* | 8.9µM* | ? | 12% | ? | -14%
Cc1cc(C)c(C)c(S(=O)(=O)ON2C(=O)c3ccccc3C2=O)c1C | ? | ? | ? | ? | ? | 1.4µM*
Cc1ccc2cc(CCNC(=O)c3cccc([N+](=O)[O-])c3)c(=O)[nH]c2c1C | 3% | 23% | 22µM* | 6% | 1% | -17%
COc1cccc(NC(=O)CSc2cc(C)[nH]c(=O)n2)c1 | · | · | -22% | · | 5%[46.1 µM] | -3%
Cc1cccc(CNc2ncnc3ccc(-c4cccc(C)c4)cc23)c1 | · | · | · | · | · | 5%
S=C(Nc1ccc(Oc2ccccc2)cc1)Nc1cccnc1 | · | -4% | -5% | 0% | · | ?
COc1cc(OC)cc(-c2c(-c3cccs3)c3cc(-c4ccc5cc[nH]c5c4)ccc3n2C)c1 | · | 4.5µM* | 5% | 6% | · | -22%
CCOC(=O)N1CCN(c2ncnc3scc(-c4ccccc4)c23)CC1 | ? | 8.9µM* | -22% | 7% | -20%[46.1 µM] | -10%
C=CCn1c(NC(=O)c2ccco2)c(S(=O)(=O)c2ccccc2)c2nc3ccccc3nc21 | · | · | · | · | · | 45µM*
CCOc1cc(/C=C2/COc3ccccc3C2=O)ccc1OCC(=O)N(C)C | · | 16% | ? | -8% | · | 32µM*
Cc1ccc(NS(=O)(=O)c2cc(-c3cnc(C4CC4)o3)ccc2C)cc1Cl | · | · | 48% | · | ? | -8%
CC1CCN(c2ccccc2NC(=O)c2ccc(C#N)cc2F)CC1 | -1%[46.1 µM] | 10µM* | -21% | -7% | 28%[46.1 µM] | ·
Cc1ccc(Sc2ncccc2COC(=O)Nc2c(C)cccc2C)cc1 | -15% | ? | 0% | -3% | 2.8µM* | 12%
CN1CC[C@@H]2C(=O)N3CCc4ccc(Br)cc4[C@@H]3C[C@@H]21 | · | -10%[8.37 µM] | 0% | 0% | · | ·
CCOc1ccc2c(ccc(/C=C/c3cc(C)c4cccnc4c3O)[n+]2C)c1 | 16µM* | ? | ? | ? | ? | ·
Cc1ccc(S(=O)(=O)c2nc(-c3ccccc3Cl)oc2N2CCCCCC2)cc1 | ? | · | 26% | · | ? | ?
CC1CC(C)CN(C(=O)CNC(=O)c2sc3ccccc3c2Cl)C1 (stereo unspecified) | · | 8.9µM* | 7% | -15% | · | -21%
CCOC(=O)N1CCN(C(=O)c2ccc(-c3ccccc3OC)nc2N2CCC(N3CCCC(CO)C3)CC2)CC1 (stereo unspecified) | · | · | -1% | · | · | ·
Cc1cc(C=O)c(C)n1-c1ccc(N2CCOCC2)cc1 | -4% | -1% | -10% | -2% | 0% | -5%

Source: PubChem BioAssay (National Center for Advancing Translational Sciences (NCATS))
